# The list is not random: actives were taken first. Their share in the collection is about 1.4%.
# PINK1 expr mod = modulators of PINK1 expression. 0.2% of 410,000 active. Potency, µM (top dose mostly 76.6 µM), without a hit: at the highest dose activation (PINK1 increase), most hits filed as activators. PINK1 immunofluorescence, high-content cytometry, 24 h; active = well fitted activation curve with a large enough effect; inconclusive = small, poorly fitted or top-dose-only effect; cell line not stated here; note: potency is the fitted concentration of half-maximal effect; % of control where 0% means no effect; nearly all actives have a fitted effect of over 65% in size
#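 Decision-based qHTS: stable cells, 24 h exposure to five compound concentrations, CCCP as control. Fixed cells stained for PINK1 plus nuclear, mitochondrial and cell markers, cytometer read.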
# Mm-Cpn inhibitor = inhibitors of Methanococcus maripaludis chaperonin TRiC (MmCpn); AID 504842; Potency, µM (top dose mostly 76.9 µM), inactives show top-dose activity, negative = inhibition, usual class: inhibitors; 0.031% of 330,000 active; purified Mm-Cpn ATPase, ADP Transcreener TR-FRET; note: potency is the fitted concentration of half-maximal effect; % is set by controls: 0 for no effect and ±100 for the full control effect; nearly all actives have a fitted effect of over 80% in size
#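 Eu-cryptate anti-ADP/ADP-d2 competition gives a ratio inversely related to ADP. Enzyme at 25 nM was pre-exposed to compound for 10 min, then given 10 uM ATP for 30 min, 37°C throughout.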
# p53 reactivation = mutant p53 re-activation in reporter cells. Potency, µM (doses to about 92.2 µM), without a hit: at the highest dose activity change, positive = activation, most hits filed as activators. H1299 p53-A138V BP100-luciferase reporter, luminescence, 24 h. 0.063% of 320,000 active; note: potency is the fitted concentration of half-maximal effect; % of control where 0% means no effect; nearly all actives have a fitted effect of over 45% in size
#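 H1299 (p53-null), stable ts p53-A138V + BP100-Luc; 1000 cells/well, Opti-MEM/10% FBS; cpd 4 pt, 1:5; 24 h, 37 deg C, 5% CO2; detection reagent 10 min RT; luminescence.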
# CCT modulator = changes cytosolic chaperonin activity; purified chaperonin ATPase assay, HTRF ADP detection, 30 min; activity change, % (test concentration not listed), hits read low; 0.3% of 360,000 active; AID 651819; in the data active = activity change below about -30%; note: % is set by controls: 0 for no effect and ±100 for the full control effect
#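 Enzyme 40 or 20 nM (batch-dependent) in Tris pH 7.4/KCl/MgCl2/DTT; cpd 76 uM single point; ATP 10 uM; 30 min 37 °C; Transcreener ADP HTRF detection, 30 min RT; ratio 665/615.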
# ALOX12 inh = blocks human arachidonate 12S-lipoxygenase; P18054; purified 12hLO, xylenol orange hydroperoxide absorbance; Potency, µM (titrated, usually from 108 µM), for inactives: top-dose activity change, negative = inhibition, most hits filed as inhibitors; 1.1% of 580,000 active; note: potency is the fitted concentration of half-maximal effect; % is set by controls: 0 for no effect and ±100 for the full control effect
#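 Purified human 12hLO at 150 nM in 25 mM Hepes, 0.01% Triton X-100, pH 7.0, preincubated 15 min at room temperature with compound. Reaction started with 40 uM arachidonic acid, 30 min at room temperature. Hydroperoxide measured by Fe-xylenol orange, 573/405 nm absorbance ratio.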
# ASM inhibitor = inhibitors of human secretory acid sphingomyelinase; P17405; placental ASM, HMU-PC fluorogenic substrate, 60 min; Potency, µM (top dose mostly 57.5 µM), for the others: at the top dose activity change, negative = inhibition, actives largely listed as inhibitors; 0.006% of 340,000 active; note: potency is the fitted concentration of half-maximal effect
#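 Fluorescence read-out (Ex 386 nm, Em 447 nm) after stopping the reaction at pH 10. Enzyme: ASM from human placenta; substrate HMU-PC0, 9 uM final; 60 min, 37 °C. Compound preincubation 10 min, ambient temperature.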
# * marks the source's active call; other numbers are inactive results; ? = inconclusive; . = no result given; [ ] = another dose, or the depositor's remark. Unless noted, calls come from the whole dose curve; as a rule, active = well fitted curve in the direction sought with a large enough effect; inconclusive = small, poorly fitted or top-dose-only effect, or another doubt; inactive = no such curve, though single readings can be large; an effect the other way counts as inactive or inconclusive.
SMILES,PINK1 expr mod,Mm-Cpn inhibitor,p53 reactivation,CCT modulator,ALOX12 inh,ASM inhibitor
CCCCNCCCCOc1ccccc1,2%[38.3 µM],0%,-2%,-90*,17%,0%
COc1cccc2cc(S(=O)(=O)N3CCCC(C)C3)c(=O)oc12 (centres undefined),.,.,.,.,20%,.
CCCCCCCCCc1conc1C(=O)/C=C/c1oc2c(c1C)CCC(C)C2 (centres undefined),.,.,.,.,40µM*,.
CCNc1sc(C(C)=O)c(N)c1C#N,.,.,.,.,3.2µM*,.
O=C(/C=C/c1cccc(Cl)c1)c1ccc(OC(F)F)cc1OC(F)F,.,.,.,.,-27%,.
Cc1ccc(NC(=S)NC(=O)c2ccccc2)cc1NC(=S)NC(=O)c1ccccc1,5%,?,10%,2,4µM*,0%
O=C1CC(c2cc3c(cc2Br)OCO3)c2cc3c(cc2N1)OCCO3 (centres undefined),.,.,.,.,-10%,.
CC(=O)NC1C(=O)N(CCN2CCOCC2)c2ccc(F)cc21 (centres undefined),3%,-7%,?,-2,40µM*,5%
Oc1ccc(-c2csc(-c3ccccc3)n2)cc1O,2%[38.3 µM],0%,?,-2,7.1µM*,-11%
Cc1cc(C(F)(F)F)n2nc(C(=O)O)c(Cl)c2n1,5%,2%,-5%,-3,45µM*,2%
CCNc1c(NC(=O)Nc2ccccc2)c(=O)oc2ccccc12,.,.,.,.,-14%,.
Cc1ccc(-n2c(-c3nn(C)c(C)c3Cl)n[nH]c2=S)cc1,-2%,-5%,-2%,-3,32µM*,0%
COc1ccc(OC)c(NC(=S)NCCC(c2ccccc2)c2ccccc2)c1,-1%,.,.,-1,8.9µM*,-8%
O=C(NCCNCCO)c1nc2ccccc2c(=O)[nH]1,.,.,.,.,-4%,.
COC(=O)c1cc(N)ccc1N1CCOCC1,.,.,.,.,17%,.
Cc1cccc(OCC(O)CN2CCCN(c3ccc(C(F)(F)F)cn3)CC2)c1 (centres undefined),.,.,.,.,13µM*,.
Clc1cccc(Cl)c1C=Nc1cccc2ccccc12,.,.,.,.,8%,.
O=C(Sc1ccccc1)c1ccccc1,.,.,.,.,-27%,.
O=C(Cn1cc(SCc2ccc(Cl)cc2)c2ccccc21)N1CCOCC1,0%,3%,?,-1,?,-1%
Cc1ccc(NS(=O)(=O)c2ccc(-c3cnc(C4CC4)o3)cc2)cc1N(C)C,-1%,.,.,.,-9%,.
O=C(O)c1ccc(NC(=S)NC(=O)C(c2ccccc2)c2ccccc2)cc1,3%,1%,5%,1,?,-7%
S=C(NN=C1CCC(c2ccccc2)CC1)NC1CCCCC1 (centres undefined),.,.,.,.,35µM*,.
N#Cc1cccnc1NCCNc1cnc2ccccc2n1,.,.,.,.,-3%,.
COc1ccc(C)cc1-n1ccnc1SCC(=O)Nc1nc2ccccc2s1,.,.,.,.,11%,.
COc1ccc(CNc2ncc(-c3ccccc3)n2C)cc1,0%,0%,13%,-2,?,-2%
CC(NC(=O)c1cc(F)cc(F)c1)C1CC2CCC1C2 (centres undefined),.,.,.,.,-22%,.
CC1=C(C#N)C(O)(C(F)(F)F)C(=O)N1 (centres undefined),.,.,.,.,2%,.
COC(=O)c1ccc(CNC(=O)COC(=O)c2cc3ccccc3oc2=O)cc1,.,.,.,.,27%,.
CC(=O)C1=C(c2ccccc2)NC(=S)NC1c1cc(Cl)c(OC(C)C)c(Cl)c1 (centres undefined),6%,-21%,-9%,-1,28µM*,-11%
O=C(/C=C/c1ccc(O)c(O)c1)c1ccc(O)cc1O,.,.,.,.,8.9µM*,.

# Source: PubChem
